These results are taken from PubChem BioAssay AID1851 (National Center for Advancing Translational Sciences (NCATS), 2009).

Each structure is given as a SMILES string. “And” between values parts separate entries of the source, which are not always exact repeats. Equal values may be shown once. Hit rate of the full screen: of about 16,000 compounds, about 5,800 (36%) were called active. Roughly 23% stayed inconclusive and do not appear here. This is one part of the list. Values without a mark were called inactive. The call rests on the fitted dose curve; in most records, active means well fitted curve in the direction sought with a large enough effect; inconclusive means small, poorly fitted or top-dose-only effect, or effect the other way; inactive means no such curve, though single readings can be large or run the other way.
On the % scale 0 is the no-effect control and ±100 the full control effect.

Cytochrome P450 2C19 (Homo sapiens), sequence (P33261 whole entry, looked up): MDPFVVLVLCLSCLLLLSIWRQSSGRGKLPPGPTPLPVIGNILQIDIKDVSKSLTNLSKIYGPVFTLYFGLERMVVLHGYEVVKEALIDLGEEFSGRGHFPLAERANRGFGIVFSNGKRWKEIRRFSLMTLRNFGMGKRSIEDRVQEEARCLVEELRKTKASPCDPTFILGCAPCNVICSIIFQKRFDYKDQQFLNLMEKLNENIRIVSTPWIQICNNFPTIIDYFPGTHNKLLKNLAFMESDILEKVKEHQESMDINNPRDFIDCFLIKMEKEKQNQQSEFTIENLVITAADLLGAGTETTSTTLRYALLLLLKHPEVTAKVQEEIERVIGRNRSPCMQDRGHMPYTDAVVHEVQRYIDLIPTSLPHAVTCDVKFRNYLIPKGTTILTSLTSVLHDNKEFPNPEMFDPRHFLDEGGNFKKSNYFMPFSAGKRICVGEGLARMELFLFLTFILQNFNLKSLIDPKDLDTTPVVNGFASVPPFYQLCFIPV

This assay addresses Cytochrome P450 2C19 (Homo sapiens) (UniProt P33261). Nature of the assay: Cytochrome panel assay with activity outcomes. Conditions: recombinant CYP, pro-luciferin dealkylation, luminescence, p450-cyp2c19; series mostly up to 57.1 µM; activity, negative = inhibition: at the top concentration.
For the molecule `CCNc1ncc2nc(-c3ccc(F)cc3)c(=O)n(C[C@H]3CCCO3)c2n1`, the “activity, negative = inhibition” value was -11.2%.
As a reminder, the AC50 is the concentration giving half of the maximal activity seen. Take `CC[C@H]1C2=C3C(CC[C@H]4C(OCc5ccc(F)cc5C(F)(F)F)OC[C@](C)([C@@H]34)N(C(=O)OC(C)(C)C)C2)C(COC)C1COC` (some centres undefined): the “activity, negative = inhibition” value is 8.33%.
Turning to `O=C(NNC(=O)c1cc(-c2ccc(Cl)c(Cl)c2)nc2ccccc12)Nc1ccccc1`, the AC50 is 4.47 µM (active).
Take `Cc1cc(=O)oc(C)c1C(=O)NCc1cccnc1`: the AC50 result is “inactive”.
Regarding `CN1CCCCC1=NCCCn1cnc2c1c(=O)n(C)c(=O)n2C`, the “activity, negative = inhibition” value is 16.6%.
On to `Cc1ccc(-n2ccnc2SCC(=O)N(CC(C)C)C2CCS(=O)(=O)C2)c(C)c1` (centres undefined), for which the AC50 was 10 µM (active).
On the same count and under the same terms, then `C=CCn1cc(/C=N\NC(=O)c2cc3c(ccc4ccccc43)o2)c2ccccc21`, with 4.47 µM (active).
Same read-out and setting: the figure for `CC(=O)N1CCC2(CCCN(c3cccc(-c4ccccc4)c3)C2)CC1` is 15.8 µM (active).
With `CCCCSc1nc(C)cc(C)c1S(=O)(=O)c1ccccc1C`, the AC50 is 0.562 µM (active).
Still for that read-out and setting: the figure for `Clc1ccc(-c2nnc(CCc3ccccc3)o2)c(Cl)c1` is 1.41 µM (active); for `Cc1nc2sc(C#N)c(N)c2c2c1CCCC2` it is 11.2 µM (active).
As for `CCCn1c(=O)c2[nH]c(C3CCCC3)nc2n(CCC)c1=O`, the “activity, negative = inhibition” value is -41.7%.
Turning to `CNCCC=C1c2ccccc2C=Cc2ccccc21`, the activity, negative = inhibition is 19.1% [at 25.6 µM].
As to `O=C(Oc1ccccc1)N1CCC2(CC1)CCN(c1ncccn1)CC2`, the “activity, negative = inhibition” value was -25.4%.
`Cc1ccccc1-c1nc(NC2CC2)c2ccccc2n1`: the “activity, negative = inhibition” value is -33.8%.
Still for that read-out and setting: then `Nc1ncnc2c1nc(Sc1ccc(Cl)cc1)n2[C@@H]1O[C@H]2COP(=O)(O)O[C@@H]2[C@H]1O`, with -24.6%.
Consider `Cc1ccc(S(=O)(=O)N[C@@H]2COC(=O)C/C=C\[C@H](C)COC(=O)N[C@@H](C)C(=O)C/C=C\[C@H]2C)cc1`, for which the activity, negative = inhibition is -6.82% [at 11.4 µM].
On the same count and under the same terms, then `Cc1ncc(COP(=O)(O)O)c(C)c1O`, with 11.9% [at 11.4 µM]; and `NS(=O)(=O)c1ccc(NCc2nc3ccccc3[nH]2)cc1`, with 39.2% [at 11.4 µM]; and `O=C(O)/C=C(/C(=O)O)[C@]12CCN3CC4=CCO[C@@H]5CC(=O)N[C@@H]1[C@H]5[C@H]4C[C@H]32`, with -10% [at 11.4 µM].
Same read-out and setting: the figure for `CNc1nc(-c2cccc(NS(C)(=O)=O)c2)nc2ccccc12` is -23.8%.
As to `c1ccc(CNc2ncncc2-c2ccc3c(c2)OCO3)cc1`, the AC50 is 0.501 µM (active).
As to `CC[C@H](C)N(C)C(=O)c1cc2ccccc2c(-c2ccccc2Cl)n1`, the “activity, negative = inhibition” value is -37%.
Still for that read-out and setting: the figure for `O=C(Nc1nnc(CCS(=O)(=O)c2ccc(Br)cc2)s1)c1ccc([N+](=O)[O-])cc1` is -15.8%.
For the molecule `Brc1ccc([C@H]2CN3CCSC3=N2)cc1`, the “activity, negative = inhibition” value was -26.9%.
As to `COc1ccc(Cl)cc1NC(=O)C12CCC(C)(C(=O)O1)C2(C)C` (centres undefined), the AC50 was 1.26 µM (active).
Turning to `O=C(Nc1ccccc1)N1CCCC2(CCN(C(=O)c3cnccn3)CC2)C1`, the “activity, negative = inhibition” value is 31.9%.
On the same count and under the same terms, then `O=c1[nH]c2ccccc2c2ccccc12`, with -30.4%.
Consider `CC(C)NC(=O)N1CCCC2(CCN(C(=O)c3cc(C(F)(F)F)cc(C(F)(F)F)c3)CC2)C1`, for which the “activity, negative = inhibition” value was -15.9%.
As for `COc1ccc(C2=NOC(C(=O)NCCN3CCOCC3)C2)cc1` (centres undefined), the “activity, negative = inhibition” value is 23.8%.
`C/C(CCN1CCCc2nc(C)c(C)cc21)=N\O[C@@H](C)c1cn([C@H](CO)Cc2ccccc2)nn1`: the activity, negative = inhibition is -18.6% [at 11.4 µM] and 31.1% [at 11.4 µM].
`O=C1[C@H]2O[C@@H]2[C@@H](O)[C@H]2[C@H]1CCn1c(=O)n(Cc3cc4c(cc3Cl)OCO4)c(=O)n12`: the activity, negative = inhibition is 14.6% [at 11.4 µM].
Take `O=C(c1coc(=O)c2ccccc12)N1CCN(Cc2ccccc2)CC1`: the AC50 was 2.24 µM (active).
Regarding `CN(C)CC/C=C1\c2ccccc2CSc2ccccc21`, the activity, negative = inhibition was -12.9% [at 25.6 µM].
Take `O=c1[nH]c(SCc2c(Cl)c(Cl)c(Cl)c(Cl)c2Cl)nc(=S)[nH]1`: the activity, negative = inhibition was -28.6% [at 11.4 µM].
Take `CN(C)CCCN1c2ccccc2Sc2ccc3ccccc3c21`: the AC50 is 1 µM (active).
Regarding `CCN(C(=O)c1cnc(N2CCN(c3ncccn3)CC2)c2ccccc12)c1cccc(Cl)c1`, the AC50 is 0.251 µM (active).
For `Cc1ccc2nc(NC(=O)CSCC(=O)OCC(=O)c3ccc(Br)cc3)sc2c1`, the AC50 was 8.91 µM (active).
For `COc1ccc(COC(=O)N/N=C2/C[C@@H](O)[C@@H](O)[C@@H]3[C@@H]4C(=O)N([C@@H](C)c5ccccc5)C(=O)[C@H]4CC[C@@H]23)cc1`, the activity, negative = inhibition is -25.8% [at 11.4 µM].
Consider `Cc1ccc(/C=C/C(=O)NC(=S)Nc2ccccc2C(=O)NC2CCCCC2)cc1`, for which the AC50 is 14.1 µM (active).
Still for that read-out and setting: then `Cc1cccc(NC(=S)N(CCc2nc3cc(C)c(C)cc3[nH]2)Cc2cccnc2)c1`, with 3.16 µM (active); and `COc1ccccc1-c1cc(C(=O)Nc2cc(C)n(Cc3ccc(Cl)cc3)n2)no1`, with 2.51 µM (active).
With `CCCCN(C)S(=O)(=O)c1ccc(C(=O)Nc2nnc(CSC)o2)cc1`, the “activity, negative = inhibition” value is -9.3%.
As to `O=C(O)CN1CCN(Cc2ccc(F)cc2Cl)C1=O`, the AC50 is 5.01 µM (active).
The same measure, in the same setting: the figure for `O=[N+]([O-])c1ccc([C@@H](Nc2ccccc2)c2ccc3cccnc3c2O)cc1` is 3.98 µM (active).
Consider `O=c1[nH]c(SCc2ccccc2[N+](=O)[O-])nc2nc[nH]c12`, for which the activity, negative = inhibition was 23.8% [at 11.4 µM].
For the molecule `OCCN(C=NC1=NN(c2cccc(C(F)(F)F)c2)CC1)CCO`, the “activity, negative = inhibition” value was 1.91%.
Turning to `O=C(CSc1nc2ccc([N+](=O)[O-])cc2s1)c1ccc2ccccc2c1`, the activity, negative = inhibition was -43.1% [at 11.4 µM].
Same read-out and setting: then `CC(C)NC(=O)N1CC[C@@]2(CCCN(C(=O)c3csnn3)C2)C1`, with 26.7%.
Turning to `CCOc1c2ccc(C(=O)NC3CCCc4ccccc43)cc2nn1C` (centres undefined), the “activity, negative = inhibition” value was -18.9%.
`CCOC(=O)N1CCN(C(=O)CCn2nc(-c3ccccc3)ccc2=O)CC1`: the “activity, negative = inhibition” value is 31%.
`O=C(CCCN1CCC(O)(c2ccc(Br)cc2)CC1)c1ccc(F)cc1`: the activity, negative = inhibition was -4.38% [at 25.6 µM].
As for `Clc1ccc(-c2cc3ccccc3[nH]2)cc1`, the AC50 was 3.16 µM (active).
On to `CC1=CC2=NC(=O)CC(C)(C(=O)N(CC(=O)NC(C)(C)C)Cc3cccs3)N2C=C1` (centres undefined), for which the “activity, negative = inhibition” value was -5.57%.
For the molecule `CCN(CC)c1ccc(NC(=O)c2cnn(CC)c2)cc1`, the AC50 is 28.2 µM (active).
`Clc1ccc(CSCCc2ccncc2)cc1Cl`: the AC50 is 0.1 µM (active).
For `Cn1c(=S)c2[nH]c(SCCCc3ccccc3)nc2n(C)c1=O`, the activity, negative = inhibition is -28.4% [at 11.4 µM].
Turning to `COCCn1c(=O)c(-c2ccc(Cl)cc2)nc2cnc(N(C)C)nc21`, the “activity, negative = inhibition” value is 6.88%.
With `Cc1c(C(=O)Nc2cccc(C(F)(F)F)c2)oc2ccc(S(=O)(=O)N3CCOCC3)cc12`, the AC50 was 7.94 µM (active).
For `O=C(CN1C(=O)c2ccccc2C1=O)NC1(C(=O)O)CCCC1`, the activity, negative = inhibition is 20.8% [at 11.4 µM].
On the same count and under the same terms, the figure for `Nc1ncnc2c1ncn2[C@H]1O[C@@H](C(=O)OCCO)[C@@H](O)[C@H]1O` is 4.2% [at 11.4 µM].
Consider `CCN1C/C(=C\c2cccc(C)c2)c2nc3ccccc3c(C(=O)O)c2C1`, for which the “activity, negative = inhibition” value was -22.5%.
Same read-out and setting: then `COc1ccc(C(=O)Nc2ccc(NC(=O)c3ccco3)c(Cl)c2)cc1OC`, with -27%; and `COc1cc(C(=O)OCC(=O)Nc2cc(C)on2)cc(OC)c1OC`, with -28.1%.
In the case of `Cc1ccc(CCNC(=O)C2CC(c3ccccc3[N+](=O)[O-])=NO2)cc1` (centres undefined), the AC50 is 11.2 µM (active).
As to `O=C1NC(c2cccc([N+](=O)[O-])c2)=CCN1c1ccccc1O`, the AC50 was 6.31 µM (active).
Take `COC(=O)c1ccc(/C=N\NC(=O)c2ccc(C)cc2Cl)cc1`: the AC50 is 5.01 µM (active).
`O=C(c1cccc(F)c1)N1CCC2(CCN(Cc3ccccc3)CC2)CC1`: the “activity, negative = inhibition” value is -9.16%.
On the same count and under the same terms, the figure for `O=c1c(-c2ccccc2)nc2cnc(Oc3cccc(Cl)c3)nc2n1C1CC1` is -83.9%.
On the same count and under the same terms, then `CC(=O)NCCNc1ncnc2ccc(-c3ccc(C(=O)N(C)C)cc3)cc12`, with -6.63%; and `CC1(C)CC(=O)c2cnc(N)nc2C1`, with -28.8%; and `O=C(c1cc(C(F)(F)F)cc(C(F)(F)F)c1)N1CCC2(CCN(Cc3nccs3)CC2)CC1`, with -44.9%.
For `Cc1noc(C)c1-c1nccc(NCCN2CCOCC2)n1`, the “activity, negative = inhibition” value was -26.3%.
For `FC(F)(F)c1cccc(-c2nc3nc(Cl)c(Cl)nc3[nH]2)c1`, the activity, negative = inhibition was -19.6% [at 11.4 µM].
Turning to `COC(=O)C1=C(NC(=O)c2cccc(OC)c2)CCS1`, the AC50 was 14.1 µM (active).
Regarding `O=[N+]([O-])c1cccc(/C=N/Nc2cc(Cl)nc(-c3ccccc3)n2)c1`, the AC50 is 2 µM (active).
Take `CC1(O)c2ccccc2C(=O)N1CCc1ccccc1F` (centres undefined): the AC50 was 0.251 µM (active).
As for `Cc1ccc(N2C(=O)c3n[nH]c(C)c3C2c2ccccn2)cc1` (centres undefined), the “activity, negative = inhibition” value was -25.1%.
As for `CCOc1ccc(NC(=O)CSc2nc(C)c3c(c2C#N)CCCC3)cc1`, the AC50 is 2.82 µM (active).
Take `Cc1ccccc1-c1cc(N(C)Cc2ccco2)ncn1`: the AC50 is 6.31 µM (active).
Same read-out and setting: then `CN(Cc1ccco1)c1nc(-c2ccccc2C(F)(F)F)nc2ccccc12`, with 7.94 µM (active); and `Cc1ccc(CN2CC34C=CC(O3)C(C(=O)NCc3ccco3)C4C2=O)cc1` (centres undefined), with 14.1 µM (active); and `CN(Cc1ccco1)c1ncnc2ccc(-c3cccc(C#N)c3)cc12`, with 6.31 µM (active).
Take `Cc1cc(C(C#N)c2cccc(Cl)c2)n2ncnc2n1` (centres undefined): the AC50 is 28.2 µM (active).
`c1coc(CN2CCN(C(c3cccs3)c3nnnn3C3CCCC3)CC2)c1` (centres undefined): the AC50 was 10 µM (active).
With `NS(=O)(=O)c1cccc2c1c([N+](=O)[O-])cc1nc(O)c(O)nc12`, the “activity, negative = inhibition” value was -26.9%.
With `CCc1ccc(OCC(=O)NC(=S)Nc2ccc(F)cc2)c(Br)c1`, the AC50 is 8.91 µM (active).
For the molecule `COc1cc(-c2nc3ccccn3c2/N=C/c2ccccc2)ccc1O`, the AC50 was 10 µM (active).
Regarding `COc1ccccc1CCn1c(=O)c(-c2cccs2)nc2cncnc21`, the AC50 is 2 µM (active).
As to `COc1ccc(C=NC(CO)C(O)c2ccc([N+](=O)[O-])cc2)cc1` (centres undefined), the “activity, negative = inhibition” value is -6.09%.
Turning to `CC(C)C(=O)NCCn1ccc2ccccc21`, the AC50 was 6.31 µM (active).
As to `COc1ccccc1N1CCN(c2nc(-c3ccccc3)cc(C(F)(F)F)n2)CC1`, the AC50 is 1 µM (active).
On the same count and under the same terms, the figure for `COc1ccc2[nH]cc(CCNc3nc(-c4ccoc4)nc4ccccc34)c2c1` is 1.58 µM (active).
For the molecule `Cn1cc(-c2nc3cnc(N4CCNCC4)nc3n(C)c2=O)c2ccccc21`, the AC50 was 10 µM (active).
